Results filed as inconclusive are left out. Calls of active or inactive are those of the source. Rule for the calls: active = hit-call score of the fitted dose curve at least 0.9, where 1 is the maximum; inconclusive = response in the unintended direction; inactive = score below 0.9.

human Peroxisome Proliferator-activated Receptor delta (PPARd) Agonism, conducted at France lab site, PPARD (gene 5467), sequence (Q03181 whole entry, looked up): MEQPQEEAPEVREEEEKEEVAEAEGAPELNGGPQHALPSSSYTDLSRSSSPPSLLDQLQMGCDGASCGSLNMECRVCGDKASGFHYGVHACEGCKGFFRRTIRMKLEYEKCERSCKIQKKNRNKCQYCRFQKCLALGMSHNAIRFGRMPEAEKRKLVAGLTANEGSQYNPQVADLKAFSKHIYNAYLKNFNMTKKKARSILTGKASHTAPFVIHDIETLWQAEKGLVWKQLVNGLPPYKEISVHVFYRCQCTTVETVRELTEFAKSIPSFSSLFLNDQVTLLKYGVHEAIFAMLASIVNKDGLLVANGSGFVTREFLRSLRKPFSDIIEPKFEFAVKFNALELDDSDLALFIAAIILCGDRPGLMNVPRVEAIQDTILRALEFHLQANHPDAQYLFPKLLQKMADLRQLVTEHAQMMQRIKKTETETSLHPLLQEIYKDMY

For this test, the target named is human Peroxisome Proliferator-activated Receptor delta (PPARd) Agonism, conducted at France lab site, PPARD (gene 5467) (UniProt Q03181). In words: ERF_FR_NR_COA_hPPARD: Eurofins (ERF) Nuclear Receptor (NR) Functional Coactivator Assay for human Peroxisome Proliferator-activated Receptor delta (PPARd) Agonism, conducted at France lab site. As for the experimental part:
ERF_FR_NR_COA_hPPARD is a biochemical, single-readout assay that uses extracted gene-proteins in a cell-free assay. Measurements were taken 2 hours after chemical dosing in a 384-well plate. See PPARdelta Human NHR Functional Agonist Coactivator Assay, Cerep.ERF_FR_NR_COA_hPPARD is an assay component calculated from the ERF_FR_NR_COA_hPPARD assay. It is designed to measure FRET using a type of binding reporter as detected by fluorescence intensity of GW0742 with fluorimetry technology.Data from the assay component ERF_FR_NR_COA_hPPARD was analyzed at the assay endpoint, ERF_FR_NR_COA_hPPARD, in the positive analysis fitting direction relative to DMSO as the negative control and baseline of activity. […]
Histidine-tagged-PPARdelta (Ligand Binding Domain, 1.7 ul/ml proteins) are mixed with 50 nM biotin-tagged-C33 coactivator and 0.4 ug fluorescence acceptor (anti-histidine antibody coupled-beads) in an incubation buffer containing 20 mM Hepes/NaOH (pH 7.4), 80 mM Nacl, 0.08% Tween 20 and 0.8 mM DTT and 0.08% BSA. […] Thereafter, fluorescence donor (streptavidin coupled-beads) is added at a final concentration of 0.4 ug. Following 120 min incubation at 22C, the signal is measured at lambdaex=680 nm and lambdaem=520 and 620 nm using a microplate reader (EnVision, Perkin Elmer). The results are expressed as a percent of the control response to […] nM GW 0742. […]
`CC(C)(Oc1ccc(C(=O)c2ccc(Cl)cc2)cc1)C(=O)O`: the call was inactive.
In the case of `O=C(O)CCC(F)(F)C(F)(F)C(F)(F)F`, the call was inactive.

These data come from PubChem BioAssay AID2284387 (EPA ToxCast).
